The results in this text go back to PubChem BioAssay (Tox21).

Records with an inconclusive call do not appear. Where a call stands in place of a potency, no number is given. Activity calls are given as the source filed them. Calls come from the whole dose curve; as a rule, active = well fitted inhibition curve with a large enough effect in the repeat runs; inconclusive = weak or mixed curves; inactive = no such curve, though single readings can be large or run the other way.
Potency is the fitted concentration of half-maximal effect.

Chain of Cytochrome P450 2C9 (Homo sapiens) (P11712 whole entry, looked up): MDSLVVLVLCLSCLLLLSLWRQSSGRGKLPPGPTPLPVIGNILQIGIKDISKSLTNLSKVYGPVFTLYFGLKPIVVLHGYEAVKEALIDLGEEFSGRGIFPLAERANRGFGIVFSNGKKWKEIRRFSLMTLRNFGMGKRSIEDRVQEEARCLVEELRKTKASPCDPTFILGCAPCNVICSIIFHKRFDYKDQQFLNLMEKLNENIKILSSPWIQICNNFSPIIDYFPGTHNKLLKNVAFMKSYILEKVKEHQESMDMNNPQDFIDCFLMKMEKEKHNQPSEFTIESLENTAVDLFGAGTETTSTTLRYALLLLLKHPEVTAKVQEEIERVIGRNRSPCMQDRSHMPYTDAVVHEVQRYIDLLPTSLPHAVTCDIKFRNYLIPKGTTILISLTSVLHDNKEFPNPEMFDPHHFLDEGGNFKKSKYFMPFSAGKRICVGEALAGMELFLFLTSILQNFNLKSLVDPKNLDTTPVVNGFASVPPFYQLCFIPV

This experiment concerns the target Cytochrome P450 2C9 (Homo sapiens) (UniProt P11712). Briefly: Cytochrome P450 Family 2 Subfamily C Member 9 (CYP2C9) small molecule antagonists: luciferase reporter qHTS assay (AID 1671198). Note: nearly all actives have a fitted effect of over 50% in size. To be noted: P450-Glo CYP2C9 enzyme assay, luciferin luminescence; series mostly up to 115 µM. The method, boiled down:
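P450-Glo proluciferin substrate with CYP2C9 enzyme; 10 min RT preincubation, then NADPH regeneration 1 h at 37C; luciferin detection reagent 20 min RT, luminescence in relative luminescence units.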
(In general: In a reporter assay the amount or activity of a reporter protein is the signal.)
For the compound `COc1ccc2nc(SCc3ncc(C)c(OC)c3C)[nH]c2c1`, the Potency was 13.8 µM (active).

Regarding `COc1ccc2c(c1)C(=O)N(CCc1ccc(S(=O)(=O)NC(=O)NC3CCCCC3)cc1)C(=O)C2(C)C`, the Potency was 13.8 µM (active).

Regarding `O=C(OCC1(COC(=O)c2cccnc2)CCCC(COC(=O)c2cccnc2)(COC(=O)c2cccnc2)C1O)c1cccnc1`, the Potency is 12.3 µM (active).

Turning to `CCOCCOC(=O)/C=C/c1ccc(OC)cc1`, the Potency was 13.8 µM (active).

On to `CNC(=O)[C@H]1O[C@@H](n2cnc3c(NCc4cc(Cl)ccc4OCc4cc(C)no4)ncnc32)[C@H](O)[C@@H]1N`, for which the Potency result was “inactive”.

As to `CN(CCOc1ccc(NS(C)(=O)=O)cc1)CCc1ccc(NS(C)(=O)=O)cc1`, the Potency entry was “inactive”.

As to `CCCCNC1CC(C)(C)NC(C)(C)C1`, the Potency entry was “inactive”.

For the compound `O=C(NCCN1CCOCC1)c1ccc(Cl)cc1`, the Potency entry was “inactive”.

For `COc1ccc2c(c1OC)C(=O)O[C@@H]2[C@H]1c2c(cc3c(c2OC)OCO3)CCN1C`, the Potency was 0.871 µM (active).

As to `Nc1nnc(-c2cccc(Cl)c2Cl)c(N)n1`, the Potency result was “inactive”.

Consider `CC(N)C(=O)OC(C)(C)Cc1ccc(Cl)cc1` (stereo not drawn), for which the Potency was 15.5 µM (active).

On to `O=C(Nc1ccc(Cl)c(Cl)c1)C1CC1`, for which the Potency is 30.9 µM (active).

On to `CN(C)c1ccc(C=O)cc1`, for which the Potency is 35.6 µM (active).

For `Cc1ccc(S(=O)(=O)O)c(C)c1`, the Potency entry is “inactive”.

For `CC1(C)S[C@@H]2[C@H](N=CN3CCCCCC3)C(=O)N2[C@H]1C(=O)O`, the Potency entry was “inactive”.

`O=C1CCCC(=O)O1`: the Potency was 12.6 µM (active).

Take `C=CCCCCCCCCCCCC`: the Potency result is “inactive”.

Take `O=C1c2cccc3c2[C@H](CCC3)CN1[C@@H]1CN2CCC1CC2`: the Potency entry was “inactive”.
